# Pf Dd2 growth – P. falciparum Dd2 growth inhibitors, primary screen, SYBR Green fluorescence, single dose replicates. 72 h; hits give low values. activity change, % at 10 µM. 94,000 compounds, 2.3% hits; in the data active = activity change below about -80%; inconclusive = no clear call, values can overlap the other calls
# C diff growth – C. difficile growth inhibitors, primary screen, HTS; Clostridium difficile clinical isolate growth, OD600, 24 h; hits give low values; 86,000 compounds, 0.25% hits; growth activity, negative = inhibition, % at 16 µg/mL (by protocol);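 active = mean growth activity at or below -80% and every replicate also at or below -80%; inconclusive = mean at or below -80% but some replicate above -80%; inactive = mean growth activity above -80%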
# Tcruzi prolif – T. cruzi intracellular proliferation inhibitors, primary screen, cell-based, beta-gal Tulahuen parasites, NIH3T3 host, luminescence; T. cruzi beta-gal in NIH3T3, GalScreen luminescence, 90 h; inhibition, % at 8.34 µM; 77,000 compounds, 5.9% hits;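 active = mean inhibition above about 93%, with at least 55% of replicates each passing it, limit read from the data, passing the limit was not always enough; inconclusive = only one of those two conditions holds; inactive = neither condition holds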
# A number is an active result; - = inactive; ? = inconclusive; . = not tested or not shown. Shown are actives, neighbours in structure and some others; about 6.8% of the full set was active somewhere.
SMILES,Pf Dd2 growth,C diff growth,Tcruzi prolif
CC(C)NC(=O)Nc1ccc2c(c1)C(=O)N([C@H](C)CO)C[C@H](C)[C@H](CN(C)C(=O)Nc1cccc3ccccc13)OCCCC[C@@H](C)O2,-,-,-
CO[C@@H]1CN(C)C(=O)c2ccc(NC(=O)C3CC3)cc2OC[C@@H](C)N(Cc2ccccc2)C[C@H]1C,-80,.,-
COc1ccc2c3c([nH]c2c1)[C@@H](CO)N(C(=O)Nc1ccc(F)cc1)CC31CCN(S(=O)(=O)c2ccccc2)CC1,-84.3,-,.
O=C(Nc1cc(F)ccc1F)N1[C@@H]2CNC[C@H]1C2c1ccc(/C=C/c2ccccc2)cc1 (stereo not given in full),-,-,.
C[C@H]1CCCCO[C@@H](CN(C)C(=O)C2CCCCC2)[C@@H](C)CN([C@@H](C)CO)C(=O)c2cc(NC(=O)Nc3ccccc3)ccc2O1,-88,-,-
CC(=O)N1CC[C@@H]2[C@H]1c1cc(-c3cccc(F)c3)ccc1N(C)[C@@H]2CO,-,-,-
CC(C)NC(=O)Nc1cccc2c1O[C@H](CN(C)Cc1ccc3c(c1)OCO3)[C@H](C)CN([C@@H](C)CO)C2=O,-,-,.
CCC(=O)N(C)C[C@@H]1Oc2ncc(-c3ccccc3F)cc2C(=O)N([C@H](C)CO)C[C@H]1C,-,-,-
COc1ccc(CN(C)C[C@H]2Oc3c(NC(=O)CCCCCC(=O)Nc4ccccc4N)cccc3C(=O)N([C@@H](C)CO)C[C@@H]2C)cc1,-94.4,-,.
COc1cccc(S(=O)(=O)N(C)C[C@H]2Oc3ncc(-c4cccc(C(=O)N(C)C)c4)cc3C(=O)N([C@H](C)CO)C[C@@H]2C)c1,-84,-,-
C[C@H](CO)N1C[C@H](C)[C@H](CN(C)S(=O)(=O)c2cccc(F)c2)Oc2ncc(C#Cc3ccccc3)cc2C1=O,-,.,-
CN(C)C(=O)c1cccc(-c2ccc([C@@H]3[C@H](CO)N4CCCCN(CCC(F)(F)F)C[C@@H]34)cc2)c1,-,-,-
C[C@H](CO)N1C[C@H](C)[C@H](CN(C)S(C)(=O)=O)OCCCC[C@H](C)Oc2ccc(NC(=O)Nc3ccccc3)cc2C1=O,-,-,-
O=C(c1ccc(F)cc1)N1CC(=O)N2[C@H](CO)[C@H](c3ccc(-c4cccnc4)cc3)[C@H]2C1,-87.1,-,.
Cc1cccc(S(=O)(=O)N[C@H]2CC[C@@H](CCNC(=O)c3cnccn3)O[C@H]2CO)c1,-,.,-
Cc1ccccc1-c1ccc(C2[C@H]3CNC[C@@H]2N3C(=O)Nc2ccc(C(F)(F)F)cc2)cc1 (stereo not given in full),-,-96.4,.
N#C[C@H]1[C@@H](c2ccccc2-c2ccc(F)cc2)[C@@H](CO)N1C(=O)NC1CCCCC1,-,-,.
COc1ccc(CN(C)C[C@@H]2Oc3ccc(NC(=O)CCCCCC(=O)Nc4ccccc4N)cc3CC(=O)N([C@@H](C)CO)C[C@@H]2C)cc1,-87,-,.
CCCN1C[C@H](C)[C@@H](OC)CN(C)C(=O)c2cc(NC(=O)Nc3cccc(F)c3)ccc2OC[C@H]1C,-82,-,-
CO[C@H]1CN(C)C(=O)c2ccc(NC(=O)Cc3ccccc3)cc2OC[C@H](C)N(CC2CC2)C[C@H]1C,-,.,-
C[C@H]1CCCCO[C@H](CN(C)Cc2ccccc2)[C@@H](C)CN([C@@H](C)CO)C(=O)c2cc(NC(=O)Nc3ccc(F)cc3)ccc2O1,-,-,-
COc1ccc2c3c([nH]c2c1)[C@H](CO)N(C(=O)C1CCCC1)CC31CCN(Cc2nccs2)CC1,-83,-,.
C[C@@H]1CN([C@@H](C)CO)S(=O)(=O)c2ccc(C#C[C@@H](C)O)cc2O[C@@H]1CN(C)C(=O)Nc1ccccc1,-,-,-
Cc1ccc(S(=O)(=O)N(C)C[C@@H]2Oc3ncc(C#CC4(O)CCCC4)cc3C(=O)N([C@@H](C)CO)C[C@H]2C)cc1,-,-,-
C[C@H](CO)N1C[C@H](C)[C@@H](CN(C)C(=O)[C@H](C)c2ccccc2)OCc2ccccc2-c2c(n(C)c3ccccc23)C1=O,-94,-,.
SMILES,Pf Dd2 growth,C diff growth,Tcruzi prolif
C[C@@H]1CN([C@H](C)CO)C(=O)c2cc(NC(=O)C3CCCCC3)ccc2O[C@@H](C)CCCCO[C@H]1CN(C)Cc1ccc(Cl)c(Cl)c1,-90.3,-,-
C[C@H]1CN([C@@H](C)CO)C(=O)Cc2cc(NC(=O)CCN3CCOCC3)ccc2O[C@@H]1CN(C)Cc1ccccc1,-,-,-
C[C@@H]1CN([C@@H](C)CO)S(=O)(=O)c2ccc(/C=C/c3ccccc3)cc2O[C@H]1CN(C)Cc1ccc(C(=O)O)cc1,-,-97,-
C[C@@H]1CCCCO[C@@H](CN(C)Cc2ccc(C(=O)Nc3ccccc3N)cc2)[C@@H](C)CN([C@H](C)CO)C(=O)c2cc(NS(=O)(=O)c3ccccc3)ccc2O1,-81.5,-,.
COc1ccccc1C#Cc1ccc([C@@H]2[C@@H](C#N)N(C(=O)C3CCC3)[C@@H]2CO)cc1,-,-,-
COc1ccc2c3c(n(C)c2c1)[C@H](CO)N(C(=O)c1ccc(F)cc1)CC31CN(CC2CC2)C1,-,-,.
C[C@H]1CN([C@@H](C)CO)C(=O)c2cccc(N(C)C)c2O[C@H]1CN(C)Cc1ccc(C(F)(F)F)cc1,-,-,-
C[C@@H]1CN([C@@H](C)CO)C(=O)c2cc(NC(=O)Nc3ccccc3)ccc2O[C@H]1CN(C)C(=O)Nc1cccc2ccccc12,-,-,-
COc1ccc(NC(=O)Nc2ccc3c(c2)C(=O)N([C@@H](C)CO)C[C@H](C)[C@@H](CN(C)C(=O)Cc2ccccc2)OCCCC[C@@H](C)O3)cc1,-86,-,-
C[C@@H]1CN([C@H](C)CO)C(=O)c2cc(NC(=O)Cc3ccccc3)ccc2O[C@@H](C)CCCCO[C@@H]1CN(C)S(C)(=O)=O,-,-,-

# Compound activity as filed in PubChem.
